An excerpt weighted towards active compounds, which were near 3.5% of everything screened.
GPR151 activ: activators of human GPR151 | Q8TDV0 | PathHunter beta-arrestin GPR151 cells, luminescence | activation, % at 11.2 µM | 1% of 650,000 active | AID 1508602; in the data active means activation above about 4.9%;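 further: 0% = median of compound wells and 100% = cells with positive control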
Target sequence (Q8TDV0 whole entry, looked up): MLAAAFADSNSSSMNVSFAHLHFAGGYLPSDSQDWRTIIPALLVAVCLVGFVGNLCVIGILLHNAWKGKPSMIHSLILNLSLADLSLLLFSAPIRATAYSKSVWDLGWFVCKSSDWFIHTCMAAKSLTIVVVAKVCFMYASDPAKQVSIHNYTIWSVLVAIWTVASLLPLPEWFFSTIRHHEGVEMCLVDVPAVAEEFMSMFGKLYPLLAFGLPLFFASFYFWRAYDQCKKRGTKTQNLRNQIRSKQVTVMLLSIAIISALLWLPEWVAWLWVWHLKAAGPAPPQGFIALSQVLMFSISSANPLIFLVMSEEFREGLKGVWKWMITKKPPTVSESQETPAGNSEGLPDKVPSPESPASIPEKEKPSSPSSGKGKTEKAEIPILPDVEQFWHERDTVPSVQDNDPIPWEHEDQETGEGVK
MITF primary: blocks human microphthalmia-associated transcription factor; 0.91% of 650,000 active; AlphaScreen MITF homodimerization, bead proximity signal; inhibition, % at 2.6 µM; O75030; in the data active means inhibition above about 50%;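 further: 0% = vehicle wells with protein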
FBW7 activator: human FBW7 E3 ligase activation, primary screen; AID 1259310; normalized activity (activation), % at 26.1 µM; 0.13% of 650,000 active; AlphaScreen FBW7–phospho-cyclin E peptide binding, activator screen; Q969H0; in the data active means normalized activity above about 1.9%;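 further: purified mutant Fbw7 with reduced substrate affinity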
TEAD-YAP inh: TEAD-YAP interaction inhibition; 1.4% of 640,000 active; HEK-TIYL cells, TEAD-Gal4/YAP UAS-luciferase luminescence; inhibition, % at 9.12 µM; AID 1259422; in the data active means inhibition above about 32%;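 further: 0% = median of test compound wells and 100% = reference inhibitor wells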
GPR151 conf act: human GPR151 activation, confirmation screen. activation, % at 11.2 µM. 6,700 tested, under 10 active. GPR151 PathHunter beta-arrestin cells, luminescence, 90 min; % of EA-reagent control over plate median. shares compounds with GPR151 activ;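 active means mean percent activation across replicates above the confirmation screen cutoff of 4.91%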
GPR119 ag: activates human GPR119 in a GPR151 counter-screen. shares compounds with GPR151 activ. GPR119 PathHunter beta-arrestin cells, luminescence, 90 min; 0 = compound-well median, 100 = enzyme-acceptor control. activation, % at 11.2 µM. 0.3% of 6,700 active;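 active means mean percent activation in the counterscreen above 29.09%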;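 further: counterscreen on off-target GPR119 to flag nonselective hits from the GPR151 activator screen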
An asterisk follows results filed as active; nt = no result given.

SMILES | GPR151 activ | MITF primary | FBW7 activator | TEAD-YAP inh | GPR151 conf act | GPR119 ag
COc1ccccc1/C=C/C1=NC(=C\c2ccc(C)cc2)/C(=O)O1 | -1.7 | 13.0 | 0.0 | -4.3 | nt | nt
CCN(CC)c1ccc(Nc2nc(-c3c(C)nc4ccccn34)cs2)cc1 | 3.3 | 22.1 | -0.7 | 12.3 | nt | nt
O=c1[nH]c(=S)c2c(n1-c1ccccc1)CCC2 | 5.9* | 5.1 | 0.3 | 6.2 | 0.6 | 9.5
O=C(NCc1cccnc1)c1ccc2nc(NCc3ccc4c(c3)OCO4)sc2c1 | 0.3 | -1.4 | -0.2 | 1.2 | nt | nt
CCOC(=O)N1CCN(Cc2cccc(OC)c2OC)CC1 | -0.4 | -9.8 | -0.2 | 12.6 | nt | nt
Cc1cc2cc(CNC(=O)C(C)C)ccc2n1C | -1.1 | 7.5 | -0.1 | -2.4 | nt | nt
COc1cccc(CNS(=O)(=O)c2ccc(-c3ncnc4[nH]ccc34)cc2F)c1 | 5.0* | 27.8 | 0.1 | -15.1 | 1.1 | -6.6
CC(C)OCCCNc1ncnc(N)c1[N+](=O)[O-] | 7.7* | 6.9 | -0.1 | 40.3* | -0.4 | -7.9
CC(NC(=O)C1CCN(Cc2ccccc2O)CC1)c1ccccc1 (configuration not stated) | 1.9 | 18.6 | -0.1 | 2.3 | nt | nt
O=C(c1ccco1)N1CCC(N2CCN(c3ccccc3)CC2)CC1 | -1.5 | 21.0 | -0.1 | -3.4 | nt | nt
Cc1sc2c(c1C)C(=O)NC(c1cn(Cc3ccccc3)c3ccccc13)N2 (configuration not stated) | 6.1* | -7.7 | -0.3 | -2.0 | 0.8 | -1.3
O=C(O)CN1CCOCCOCCN(CC(=O)O)CCOCCOCC1 | 5.9* | 3.0 | -0.1 | 3.3 | 0.5 | -3.1
COc1cc(-c2csc(N)n2)cc(OC)c1OC | 0.1 | -1.6 | 0.2 | -5.9 | nt | nt
O=C(NC1CC1)c1cccc(Nc2ccc(-n3ccnc3)cc2)c1 | 6.2* | 7.2 | -0.1 | -0.5 | 0.8 | -3.1
Cc1ccc(NC(=O)c2cc(Cl)cc([N+](=O)[O-])c2O)c(C)c1 | -0.7 | 18.2 | -0.2 | -13.1 | nt | nt
CCCN1C(=O)/C(=C/c2ccc(O)c(OC)c2)SC1=S | 5.1* | 8.9 | -0.3 | -4.4 | 1.1 | 9.5
COc1ccc(CN2CCN(Cc3cnn(C(C)C)c3)CC2CCO)c(F)c1 (configuration not stated) | 0.3 | -2.7 | -0.1 | -0.6 | nt | nt
O=c1[nH]c2ccc(S(=O)(=O)N3CCN(c4ccccn4)CC3)cc2s1 | 5.1* | -5.1 | 0.1 | -12.9 | 0.1 | 6.4
c1ccc(Nc2ncnc3nc(N4CCc5ccccc5C4)[nH]c23)cc1 | 6.0* | 6.5 | -0.2 | -3.7 | -0.4 | 0.8
COc1cc(/C=C/c2[nH]c(=O)[nH]c(=O)c2[N+](=O)[O-])cc(OC)c1OC | 7.7* | 10.3 | -0.1 | -3.2 | -1.2 | -4.2
CC1(CN2C(=O)CNC2=O)CC1(Cl)Cl (configuration not stated) | 0.4 | 17.5 | 0.0 | 15.8 | nt | nt
Cc1nc(N(C)c2ccc(C(C)C)cc2)c2c(C)c(C(=O)Nc3ccc(Oc4ccccc4)cc3)sc2n1 | 7.8* | 11.0 | 1.5 | -2.0 | 0.6 | 6.2
O=C(c1cccnc1)N1CCN(Cc2ccc3ccccc3c2)CC1 | -0.6 | 37.2 | -0.1 | 7.2 | nt | nt
Cc1cc(O)c(C(=O)/C=C/c2ccccc2Br)c(=O)o1 | 0.2 | -12.3 | 0.0 | -2.2 | nt | nt
CCc1c(C)sc(NC(=S)Nc2cnccn2)c1C(=O)OC | 5.9* | 4.0 | -0.1 | -8.6 | -1.0 | -13.6
SMILES | GPR151 activ | MITF primary | FBW7 activator | TEAD-YAP inh | GPR151 conf act | GPR119 ag
CC(C)(C)OC(=O)N1CCCC(c2nc(-c3ccncc3)no2)C1 (configuration not stated) | 5.5* | -4.6 | 0.1 | -5.7 | 0.1 | 9.9
CN(C)N1C(N)=C(C#N)C(c2ccc3ccccc3c2)C2=C1CCCC2=O (configuration not stated) | 5.9* | 1.2 | 0.0 | 2.3 | 0.1 | 16.5
CCC(=O)c1ccccc1OCCCCN1CCN(C)CC1 | -0.1 | -19.6 | 0.1 | 7.9 | nt | nt
O=C(NCc1ccc(Cl)cc1Cl)c1ccccn1 | 7.8* | 1.5 | -0.1 | 2.1 | 0.3 | 3.2
CCc1cccc(NC(=O)Cn2cccc2)c1 | 7.6* | 5.0 | -0.1 | -6.9 | 0.6 | -7.3
CN(C)c1ccc(-c2cnc3ccc(NCCc4ccccn4)nn23)cc1 | -0.7 | 30.9 | 0.5 | 28.7 | nt | nt
CC(C)CCNC(=O)CN(C(=O)c1snc(C(N)=O)c1N)c1ccc(F)cc1 | 0.3 | 4.5 | -0.2 | -6.6 | nt | nt
O=C(/C=C/c1ccc(Cl)cc1)Nc1nnc(C(F)(F)F)s1 | 0.7 | -2.7 | -0.1 | -6.3 | nt | nt
O=C(Oc1ccc([N+](=O)[O-])cc1)c1ccc(N2C(=O)C3C4CCC(C4)C3C2=O)cc1 (configuration not stated) | 7.5* | -5.0 | 0.0 | 1.0 | -0.1 | 0.2
Cc1ccc(CN2CCc3nnc(CNC(=O)c4ccccc4)n3CC2)cc1 | 6.0* | 5.8 | 0.2 | 5.1 | -0.3 | 5.5
COc1cccc(CNC(=O)c2nc3ccc(-c4ncnc5[nH]ccc45)cc3c(=O)[nH]2)c1 | 1.0 | -2.8 | -0.1 | -8.7 | nt | nt
Cc1ccc(CC(=O)NCc2nc(-c3ccccc3)no2)cc1 | 5.7* | -0.1 | 0.1 | 0.7 | 0.3 | -5.3
CS(=O)(=O)N(Cc1ccccc1Cl)c1ccc(C(=O)N2CCCC2)cc1 | 9.2* | 13.5 | 0.1 | 2.0 | 0.4 | -1.1
CC(=O)NC(=S)Nc1ccc(S(N)(=O)=O)cc1 | 5.5* | 0.0 | 0.1 | -7.4 | 0.5 | 1.6
COCCCNC(=O)CN1C(=O)C(C(C)C)Oc2ccc(C)cc21 (configuration not stated) | 6.1* | 2.5 | 0.0 | 4.0 | 0.4 | 12.8
CCN1CCN(C(=O)c2nc(-c3cccc(F)c3)n3c2CCCCC3)CC1 | 5.5* | 2.4 | -0.1 | 8.6 | 1.0 | 3.0
Cn1cnn(CN2CCN(C=O)CC2)c1=S | -0.2 | 7.3 | 0.0 | 1.9 | nt | nt
CCn1c(C(=O)O)c(CNC2CCCC2)c2ccc(C)cc21 | 8.4* | 5.7 | 0.4 | -1.7 | -0.4 | 3.8
O=C(Nc1ccc(S(=O)(=O)Nc2ncccn2)cc1)C(c1ccccc1)c1ccccc1 | 7.1* | 21.0 | 1.4 | -2.3 | 0.6 | -6.9
COc1cccc(N2C(=O)/C(=C\c3ccc(OC)cc3OC)C(=O)NC2=S)c1 | -1.9 | 15.8 | -0.1 | -3.6 | nt | nt
COc1cccc(/C=N/NC(=O)c2ccn(C)n2)c1O | -1.3 | 8.8 | -0.4 | -29.8 | nt | nt
Clc1ccc(CN2CCc3nc(-c4ccccn4)nc(N4CCOCC4)c3C2)s1 | 5.1* | 16.1 | -0.6 | -1.5 | 0.7 | 10.0
O=C(CSc1n[nH]c(=O)[nH]c1=O)OCc1ccccc1 | 0.5 | 2.3 | -0.2 | 4.7 | nt | nt
Fc1ccc(CN2CCC(N3CCN(Cc4ccccc4)CC3)CC2)cc1 | 0.2 | 43.1 | 0.3 | 11.1 | nt | nt
Cc1cc(-c2nnc3n2CCC3)c(C)n1-c1ccccc1 | 5.7* | 10.3 | 0.0 | -12.4 | -0.6 | -1.9
Cc1ccc(S(=O)(=O)N2CCN(c3ccc([N+](=O)[O-])cc3F)CC2)cc1 | 0.4 | 12.7 | 0.0 | 18.8 | nt | nt
